Reference: the supplement of paper PMC12350171
Structures can show the parent of a compound that is named as a salt.

Tests used:
Settings in all cases: 20 µM
[1] = tested on: Salmonella enterica typhimurium; assay: growth AUC normalised to DMSO control (fraction of control); higher = less growth inhibition, active = hit call of the paper
How it was run: (§1)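 For the AUC endpoint, growth curves were integrated by the trapezoidal rule up to the exponential-to-stationary transition and normalised to DMSO controls on the same plate. The curves came from OD578 readings taken hourly for 24 h, in three biological replicates. Pathogens had been passaged anaerobically twice and inoculated at an OD578 of 0.01 into pre-reduced mGAM plates carrying 20 μM compound and 1% DMSO, sealed with breathable membranes. Medium for Haemophilus parainfluenzae also contained hemin and NAD.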

Shigella flexneri = assay: as above
How it was run: as §1

Vibrio cholerae = assay: as above
How it was run: as §1

[2] = tested on: Yersinia pseudotuberculosis; assay: as above
How it was run: as §1

P. vulgatus RND KO = assay: growth AUC normalised to DMSO control (median) (fraction of control); higher = less growth inhibition, active = hit call of the paper
How it was run: (§2)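 Anaerobic growth was tracked hourly at OD578 for 24 h in 96-well plates of mGAM seeded at OD578 0.01 with each approved-drug library compound at 20 μM and 1% DMSO. Strains had first been passaged twice overnight without oxygen. Three biological replicates were run. The reported median is the area under the curve, calculated by the trapezoidal rule on curves truncated at entry into stationary phase and normalised to vehicle wells on the same plate.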

P. vulgatus WT = assay: as above
How it was run: as §2

[3] = tested on: S. enterica typhimurium WT; assay: as above
How it was run: as §2

[4] = tested on: S. enterica typhimurium tolC KO; assay: as above
How it was run: as §2

Measured: growth AUC normalised to DMSO control
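Throughout, for growth AUC normalised to DMSO control (median): active when median AUC fell below 0.1.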

COC(c1ccccc1)(c1ccccc1)[C@H](Oc1nc(C)cc(C)n1)C(=O)O [Ambrisentan]
inactive: [1] 0.98 | Shigella flexneri 1.02 | Vibrio cholerae 1.01 | [2] 1.01 | P. vulgatus RND KO 0.997 | P. vulgatus WT 0.983 | [3] 0.991 | [4] 0.99

O=C(NCCN1CCOCC1)c1ccc(Cl)cc1 [Moclobemide]
inactive: [1] 0.981 | Shigella flexneri 0.961 | Vibrio cholerae 0.957 | [2] 1.01 | P. vulgatus RND KO 0.994 | P. vulgatus WT 0.987 | [3] 0.998 | [4] 0.996

CCCc1nc(C)c2c(=O)nc(-c3cc(S(=O)(=O)N4CCN(CC)CC4)ccc3OCC)[nH]n12 [Vardenafil]
inactive: [1] 1.01 | Shigella flexneri 1 | Vibrio cholerae 1.01 | [2] 1.01 | P. vulgatus RND KO 1.01 | P. vulgatus WT 1.01 | [3] 0.983 | [4] 0.984

NC(=O)NC1NC(=O)NC1=O (configuration not stated) [Allantoin]
inactive: [1] 1 | Shigella flexneri 0.996 | Vibrio cholerae 1.05 | [2] 0.989 | P. vulgatus RND KO 0.999 | P. vulgatus WT 1.01 | [3] 0.994 | [4] 0.998

Fc1ccc(C(c2ccc(F)cc2)N2CCN(C/C=C/c3ccccc3)CC2)cc1 [Flunarizine dihydrochloride]
inactive: [1] 1.04 | Shigella flexneri 1.04 | Vibrio cholerae 1.01 | [2] 1.02 | P. vulgatus RND KO 1.01 | P. vulgatus WT 1.03 | [3] 1.02 | [4] 0.987

NC[C@@H]1O[C@H](O[C@H]2[C@@H](O)[C@H](O[C@@H]3[C@@H](O)[C@H](N)C[C@H](N)[C@H]3O[C@H]3O[C@H](CO)[C@@H](O)[C@H](O)[C@H]3N)O[C@@H]2CO)[C@H](N)[C@@H](O)[C@@H]1O [Paromomycin sulfate]
inactive: [1] 1.01 | Shigella flexneri 0.993 | Vibrio cholerae 1.01 | [2] 0.997 | P. vulgatus RND KO 1 | P. vulgatus WT 0.991 | [3] 1 | [4] 1

CCCCOc1ccc(C(=O)CCN2CCCCC2)cc1 [Dyclonine hydrochloride]
inactive: [1] 0.985 | Shigella flexneri 0.963 | Vibrio cholerae 0.913 | [2] 0.979 | P. vulgatus RND KO 1 | P. vulgatus WT 1.01 | [3] 0.996 | [4] 0.986

CO/N=C(\C(=O)N[C@@H]1C(=O)N2C(C(=O)O)=C(C[N+]3(C)CCCC3)CS[C@H]12)c1csc(N)n1 [Cefepime hydrochloride]
active: [1] 0.00376 | Shigella flexneri 0.0351 | Vibrio cholerae 0.178 | [2] 0.049 | P. vulgatus RND KO 0.0104 | P. vulgatus WT 0.0103 | [3] 0.00386 | [4] 0.00189

COC(=O)CCc1ccc(OCC(O)CNC(C)C)cc1 (configuration not stated) [Esmolol hydrochloride]
inactive: [1] 1.01 | Shigella flexneri 1.06 | Vibrio cholerae 1.06 | [2] 1 | P. vulgatus RND KO 1.05 | P. vulgatus WT 1.09 | [3] 1 | [4] 1.01

C/C=C(/C(=C/C)c1ccc(O)cc1)c1ccc(O)cc1 [Dienestrol]
active: P. vulgatus RND KO 0.015
inactive: [1] 1 | Shigella flexneri 1.04 | Vibrio cholerae 0.969 | [2] 1.02 | P. vulgatus WT 0.264 | [3] 1 | [4] 0.857

CC(C)c1c(C(=O)Nc2ccccc2)c(-c2ccccc2)c(-c2ccc(F)cc2)n1CC[C@@H](O)C[C@@H](O)CC(=O)O [Atorvastatin]
inactive: [1] 1.01 | Shigella flexneri 1.04 | Vibrio cholerae 1.04 | [2] 1.01 | P. vulgatus RND KO 1.01 | P. vulgatus WT 1 | [3] 0.993 | [4] 0.994

CCN(CC)CCOC(=O)C1(c2ccc([N+](=O)[O-])cc2)CCCC1 [Nitrocaramiphen hydrochloride]
inactive: [1] 0.993 | Shigella flexneri 0.993 | Vibrio cholerae 0.974 | [2] 0.996 | P. vulgatus RND KO 1.03 | P. vulgatus WT 1.05 | [3] 1 | [4] 1

Cc1cccc(Nc2ccccc2C(=O)O)c1C [Mefenamic acid]
inactive: [1] 1 | Shigella flexneri 1.01 | Vibrio cholerae 0.926 | [2] 1 | P. vulgatus RND KO 0.958 | P. vulgatus WT 0.979 | [3] 0.985 | [4] 1.01

CN(C(=O)C(Cl)Cl)c1ccc(OC(=O)c2ccco2)cc1 [Diloxanide furoate]
inactive: [1] 0.998 | Shigella flexneri 0.959 | Vibrio cholerae 0.97 | [2] 0.978 | P. vulgatus RND KO 0.988 | P. vulgatus WT 0.996 | [3] 0.995 | [4] 0.966

Cc1ccc2c(c1)c1c3n2CCNC3CCC1 (configuration not stated) [Pirlindole mesylate]
inactive: [1] 0.988 | Shigella flexneri 0.999 | Vibrio cholerae 0.993 | [2] 0.964 | P. vulgatus RND KO 1.02 | P. vulgatus WT 1.03 | [3] 0.998 | [4] 0.992

Cc1nnc(SCC2=C(C(=O)O)N3C(=O)[C@@H](NC(=O)Cn4cnnn4)[C@H]3SC2)s1 [Cefazolin sodium salt]
active: [1] 0.00502 | Shigella flexneri 0.0191 | Vibrio cholerae 0.126 | [2] 0.0805 | P. vulgatus RND KO 0.0126 | P. vulgatus WT 0.0107 | [3] 0.00709 | [4] 0.00476

O=C(Nc1ccccc1)OCC(CN1CCCCC1)OC(=O)Nc1ccccc1 (configuration not stated) [Diperodon hydrochloride]
inactive: [1] 1.01 | Shigella flexneri 1.03 | Vibrio cholerae 0.999 | [2] 1.01 | P. vulgatus RND KO 0.998 | P. vulgatus WT 1.01 | [3] 0.997 | [4] 0.986

N=C(N)NC(=O)c1nc(Cl)c(N)nc1N [Amiloride hydrochloride dihydrate]
inactive: [1] 1.01 | Shigella flexneri 1.01 | Vibrio cholerae 1.04 | [2] 1.02 | P. vulgatus RND KO 1.03 | P. vulgatus WT 1.04 | [3] 0.982 | [4] 0.996

O=C(O)c1cc(-c2ccc(F)cc2F)ccc1O [Diflunisal]
inactive: [1] 0.983 | Shigella flexneri 0.997 | Vibrio cholerae 0.899 | [2] 0.984 | P. vulgatus RND KO 0.999 | P. vulgatus WT 1.07 | [3] 0.973 | [4] 0.943

CCCCOc1cc(C(=O)NCCN(CC)CC)c2ccccc2n1 [Dibucaine]
inactive: [1] 1 | Shigella flexneri 1.03 | Vibrio cholerae 1.03 | [2] 1.05 | P. vulgatus RND KO 1.04 | P. vulgatus WT 1.01 | [3] 1.01 | [4] 0.993

Clc1ccc(C(Cn2ccnc2)OCc2ccsc2Cl)c(Cl)c1 (configuration not stated) [Tioconazole]
inactive: [1] 0.986 | Shigella flexneri 0.984 | Vibrio cholerae 0.909 | [2] 1.07 | P. vulgatus RND KO 0.932 | P. vulgatus WT 0.929 | [3] 1 | [4] 0.903

Cc1cc(C(=O)NNCc2ccccc2)no1 [Isocarboxazid]
inactive: [1] 0.994 | Shigella flexneri 1.02 | Vibrio cholerae 1.03 | [2] 0.996 | P. vulgatus RND KO 1.05 | P. vulgatus WT 1.05 | [3] 0.998 | [4] 0.993

CC(=O)N[C@@H](CC(=O)O)C(=O)N[C@@H](CCC(=O)O)C(=O)O [Spaglumic acid]
inactive: [1] 1.03 | Shigella flexneri 1.01 | Vibrio cholerae 1.02 | [2] 1.02 | P. vulgatus RND KO 1.01 | P. vulgatus WT 1.04 | [3] 1.01 | [4] 1

CN(Cc1cc(Br)cc(Br)c1N)C1CCCCC1 [Bromhexine hydrochloride]
active: Vibrio cholerae 0.714
inactive: [1] 0.998 | Shigella flexneri 1.01 | [2] 1.02 | P. vulgatus RND KO 0.999 | P. vulgatus WT 0.977 | [3] 1 | [4] 0.948

CC(N)C12CC3CC(CC(C3)C1)C2 (configuration not stated) [Rimantadine hydrochloride]
inactive: [1] 0.99 | Shigella flexneri 0.987 | Vibrio cholerae 0.985 | [2] 0.869 | P. vulgatus RND KO 0.978 | P. vulgatus WT 0.983 | [3] 0.996 | [4] 0.989

CCOC(=O)[C@H](CCc1ccccc1)N[C@H]1CCc2ccccc2N(CC(=O)O)C1=O [Benazepril hydrochloride]
inactive: [1] 0.981 | Shigella flexneri 0.996 | Vibrio cholerae 1.01 | [2] 0.975 | P. vulgatus RND KO 1 | P. vulgatus WT 1 | [3] 1 | [4] 1

CN(C)CCCN1c2ccccc2Sc2ccccc21 [Promazine hydrochloride]
active: Vibrio cholerae 0.86
inactive: [1] 0.936 | Shigella flexneri 0.945 | [2] 0.965 | P. vulgatus RND KO 0.821 | P. vulgatus WT 0.776 | [3] 0.991 | [4] 0.971

C[C@H]1C[C@H]2[C@@H]3CCC4=CC(=O)C=C[C@]4(C)[C@@]3(F)[C@@H](O)C[C@]2(C)[C@@]1(O)C(=O)CO [Betamethasone]
inactive: [1] 0.985 | Shigella flexneri 0.957 | Vibrio cholerae 0.979 | [2] 0.988 | P. vulgatus RND KO 0.986 | P. vulgatus WT 0.98 | [3] 1 | [4] 0.991

Nc1nc(=O)[nH]cc1F [Flucytosine]
inactive: [1] 0.983 | Shigella flexneri 0.968 | Vibrio cholerae 0.961 | [2] 1.01 | P. vulgatus RND KO 0.996 | P. vulgatus WT 0.991 | [3] 1 | [4] 0.965
